# Source: PubChem
# LmPK inhibitor – inhibitors of Leishmania mexicana pyruvate kinase; purified LmPK, Kinase-Glo ATP luminescence, 1 h; Potency, µM (highest dose often 57.5 µM), for the others: top-dose activity change, negative = inhibition, hits mostly inhibitors; 0.37% of 290,000 active; AID 1721; active = well fitted curve in the direction sought with a large enough effect; inconclusive = small, poorly fitted or top-dose-only effect, or another doubt; inactive = no such curve, though single readings can be large; an effect the other way counts as inactive or inconclusive; note: potency is the fitted concentration of half-maximal effect; % is set by controls: 0 for no effect and ±100 for the full control effect
# Target sequence (Q27686 whole entry, looked up): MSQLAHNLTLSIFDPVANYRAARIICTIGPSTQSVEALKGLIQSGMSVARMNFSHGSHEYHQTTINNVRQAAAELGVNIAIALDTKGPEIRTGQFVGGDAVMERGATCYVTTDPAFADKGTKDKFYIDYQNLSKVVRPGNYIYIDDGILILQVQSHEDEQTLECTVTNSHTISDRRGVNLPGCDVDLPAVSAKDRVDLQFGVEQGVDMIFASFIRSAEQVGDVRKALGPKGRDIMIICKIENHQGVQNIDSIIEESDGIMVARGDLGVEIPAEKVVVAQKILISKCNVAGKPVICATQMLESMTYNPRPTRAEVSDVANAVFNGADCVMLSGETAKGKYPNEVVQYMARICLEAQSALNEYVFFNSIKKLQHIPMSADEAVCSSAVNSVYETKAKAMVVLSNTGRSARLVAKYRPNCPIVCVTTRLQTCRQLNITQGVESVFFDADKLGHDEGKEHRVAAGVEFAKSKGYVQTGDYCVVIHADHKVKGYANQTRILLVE
#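 Purified LmPK (0.1 nM) with 0.5 mM PEP and 0.1 mM ADP in imidazole buffer pH 7.2 with MgCl2/KCl, 1 h at room temperature. ATP formed was read by luciferase luminescence and normalized to no-enzyme and uninhibited controls.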
# Cycloheximide cs – counter-screen hit for Shiga toxin inhibitors, cycloheximide; cell reporter, cycloheximide protein synthesis inhibition counterscreen; max response, %; 12% of 300,000 active; AID 2314; in the data active = max response mostly above about 13%, no sharp cut-off; inactive = mostly below about 14%; note: read at 38.3 µM for the half of the compounds with a filed dose; 0% is about no effect
# Shiga toxin inh – Shiga toxin inhibition. Vero cells, Shiga toxin protein synthesis inhibition reporter. 9.2% of 290,000 active. inhibition, % at 38.7 µM. AID 2315; in the data active = inhibition mostly above about 28%, no sharp cut-off; inactive = mostly below about 43%; note: 0% is about no effect
# NS1 function inh – blocks influenza NS1 protein function; Potency, µM (top dose mostly 46.1 µM), for the others: at the highest dose activity, positive = more growth; 0.4% of 270,000 active; note: potency is the fitted concentration of half-maximal effect; actives are rising curves; nearly all actives have a fitted effect of over 50% in size
#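 Growth recovery, yeast-based: influenza A NS1 expressed in S. cerevisiae causes slow growth, and suppressors are detected by OD600. The parent strain without NS1 is used as positive control.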
# SARS PLP yeast – inhibitors of SARS-CoV papain-like protease in yeast; Potency, µM (titrated, usually from 32.9 µM), for inactives: top-dose activity, positive = growth rescue, actives largely listed as activators; 0.19% of 330,000 active; AID 485353; S. cerevisiae expressing SARS-CoV PLpro, growth rescue; note: potency is the fitted concentration of half-maximal effect; 0% is about no effect; nearly all actives have a fitted effect of over 55% in size
# Tb PYK inh – inhibitors of Trypanosoma brucei pyruvate kinase; Q57TT1; TbPYK enzyme, Kinase-Glo Plus ATP luminescence, 45 min; Potency, µM (series often up to 76.8 µM), without a hit: at the top dose activity, negative = inhibition, most hits filed as inhibitors; 0.12% of 410,000 active; AID 624173; active = well fitted curve in the direction sought with a large enough effect; inconclusive = small, poorly fitted or top-dose-only effect, or another doubt; inactive = no such curve, though single readings can be large; an effect the other way counts as inactive or inconclusive; note: potency is the fitted concentration of half-maximal effect; % is set by controls: 0 for no effect and ±100 for the full control effect; nearly all actives have a fitted effect of over 50% in size
#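 Glycolytic pyruvate kinase of T. brucei was incubated with substrate, test compound and 130 uM ADP for 45 minutes at room temperature. Luminescent Kinase-Glo Plus signal was measured after 10 minutes.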
# Flu NS1 inh – influenza NS1 function inhibition validation; shares compounds with NS1 function inh; influenza NS1 function cell assay, 15-point titration; activity change, negative = inhibition, % at 32.9 µM; 1,400 tested, under 10 active; note: 0% is about no effect
# * marks the source's active call; other numbers are inactive results; ? = inconclusive; . = not tested or not shown; [ ] = another dose, or the depositor's remark. This excerpt belongs to a sample that is enriched for hits. Unless noted, calls come from the whole dose curve.
SMILES,LmPK inhibitor,Cycloheximide cs,Shiga toxin inh,NS1 function inh,SARS PLP yeast,Tb PYK inh,Flu NS1 inh
CN(CC(=O)Nc1ccc(Cl)c(Cl)c1)C(=O)CNC(=O)Cc1ccccc1,.,.,.,.,-7.8%,2.3%,.
CN(Cc1ccccc1)c1ccc(C(CC(N)=O)NC(=O)c2ccc(Br)cc2)cc1[N+](=O)[O-] (stereo unspecified),0.0%,-1.1,11.9,5.01µM*,-1.7%,-0.5%,?
Cc1nnc(N2C(=O)c3oc4ccccc4c(=O)c3C2c2cccc(OCCC(C)C)c2)s1 (stereo unspecified),.,.,.,.,.,-8.0%,.
O=C(CSc1nnc(-c2ccc(O)cc2)n1Cc1ccco1)c1ccccc1,13.6%,6.7,5.8,3.3%,6.5%,-14.2%,.
Cc1cncc(C(=O)O)[n+]1[O-],.,.,.,.,.,-6.0%,.
NC(=O)c1ccsc1NC(=O)C1CCCN1S(=O)(=O)c1ccc(Cl)cc1 (stereo unspecified),10.3%,-5.2,-5.4,8.91µM*,0.0%,5.2%,-24.1
CCCCCCc1nc2ccccc2c(=O)n1NC(=O)c1c(O)c2c(n(CC(C)C)c1=O)CCCC2,2.6%,-2.0,12.1,0.398µM*,8.0%,-4.7%,-15.4
COc1ccc(-c2ccc(N3C(c4cc(OC)cc(OC)c4)=Cc4ccc(OC)cc4C3CC(C)=O)cc2)cc1 (stereo unspecified),.,.,.,.,.,-2.8%,.
O=C(CSc1nnc(-c2cc3ccccc3cc2O)n1Cc1ccco1)c1ccc(F)cc1,8.8%,-4.5,-9.2,8.91µM*,0.3%,-9.0%,-29.3
O=C(O)c1ccccc1-c1ccccc1C(=O)Nc1ccccc1-c1ccccc1,1.6%,-3.7,-12.8,10µM*,.,3.0%,36.0
Cn1nnnc1Sc1ncnc2scc(-c3cc4ccccc4o3)c12,.,.,.,.,0.4%,-6.2%,.
COc1ccc(CNC(=O)CCc2c(C)nc3ncnn3c2C)cc1,-5.1%,6.6,14.1,5.01µM*,5.9%,2.9%,-0.3
CSCC[C@H](NC(=O)C1CCN(S(=O)(=O)c2ccccc2)CC1)C(=O)NC1CC1,2.2%,1.5,0.7,-3.3%,-1.2%,1.5%,.
COc1ccc(-c2nc(NC(=O)C3CC(=O)N(c4ccc5c(c4)OCCO5)C3)sc2C)cc1 (stereo unspecified),2.9%,28.2*,40.6,11.2µM*,-1.6%,-19.4%,7.0
COc1ccc(C(C)=O)cc1COc1cccnc1[N+](=O)[O-],-0.4%,1.8,1.8,?,0.2%,4.5%,-5.8
CCOc1ccc(N2C(=O)/C(=C\c3ccccc3OC)S(=O)(=O)C2c2cccc([N+](=O)[O-])c2)cc1 (stereo unspecified),-1.7%,-1.4,-8.9,11.2µM*,1.4%,4.1%,-33.7
Cc1cc2cc(CN(Cc3ccc4c(c3)OCO4)C(=O)c3ccco3)c(=O)[nH]c2cc1C,3.1%,-1.9,-2.8,?,?,-1.7%,10.7
CCCOc1ccc(-c2cnc(SCC(N)=O)nc2N)cc1,-2.1%,14.5,22.3,8.91µM*,-1.5%,-0.2%,10.6
CCN(CCO)c1nc(SC)nc2c1sc1nc(-c3ccco3)c3c(c12)CCC3,2.1%,9.5,-1.7,?,2.8%,-7.5%,-1.5
CC1CCN(C(=O)CSc2nc3ccccc3c(=O)n2Cc2ccc3c(c2)OCO3)CC1,5.7%,-1.1,-7.0,?,-16.2%,-2.7%,?
Cc1nc(SCc2nc3c(F)cccc3[nH]2)c2oc3ccccc3c2n1,.,.,.,.,-0.2%,3.1%,.
CC(C)CC(=O)Nc1nnn(C)n1,-7.1%,-0.9,2.2,10µM*,9.5%,14.4%,14.8
CC(=O)c1ccc(S(=O)(=O)NC2CCCCCCC2)cc1,1.8%,-8.4,7.6,-15.0%,-20.4%,-17.9%,.
CC(OC(=O)CCCCCN=C1NS(=O)(=O)c2ccccc21)C(=O)Nc1cc(Cl)cc(Cl)c1 (stereo unspecified),0.6%,-2.5,-8.6,12.6µM*,10.9%,-2.1%,5.8
Cc1ccc(NC(=O)CSc2nc(-c3ccco3)nc3cc(=O)[nH]n23)cc1,.,.,.,.,.,0.1%,.
SMILES,LmPK inhibitor,Cycloheximide cs,Shiga toxin inh,NS1 function inh,SARS PLP yeast,Tb PYK inh,Flu NS1 inh
Cc1ccc(OCC(=O)Nc2ccc3oc(=O)ccc3c2)c(C)c1,-4.0%,-0.2,-6.5,-1.2%,-7.3%,2.5%,.
Cc1onc(-c2ccccc2)c1C(=O)Nc1nnc(N(C)Cc2ccccc2)s1,0.2%,-7.9,-9.3,7.94µM*,2.9%,-6.8%,12.9
O=C(Nc1ccc2c(c1)CCC2)c1cccc(OC(F)F)c1,.,.,.,.,.,-2.9%,.
O=C(NCCN1C(=O)S/C(=C\c2ccc(F)cc2)C1=O)C1CCN(S(=O)(=O)c2cccs2)CC1,8.0%,1.8,9.8,?,6.2%,-1.6%,2.2
CC(C)C[C@H](NC(=O)[C@H](CO)NC(=O)[C@@H]1CCCN1C(=O)[C@H](Cc1ccc(O)cc1)NC(=O)[C@H](CC(C)C)NC(=O)[C@H](CC(C)C)NC(=O)[C@@H]1CCCN1C(=O)[C@@H](NC(=O)[C@H](CO)NC(=O)[C@H](CO)NC(=O)[C@H](CO)NC(=O)[C@H](CO)NC(=O)[C@@H]1CCCN1C(=O)[C@@H](NC(=O)[C@@H](N)CO)C(C)C)[C@@H](C)O)C(=O)N[C@@H](C)C(=O)N[C@@H](CC(C)C)C(=O)N1CCC[C@H]1C(=O)N[C@@H](C)C(=O)N1CCC[C@H]1C(=O)O,.,-3.5,4.5,.,.,.,.
CCN1CCN(c2nc3ccccn3c(=O)c2C=O)CC1,-1.5%,-2.0,-4.0,2.8%,2.1%,1.0%,.
CCc1nc2ccccc2c(=O)n1NC(=O)c1c(O)c2ccccc2[nH]c1=O,0.1%,10.0,32.6,1.58µM*,5.9%,6.7%,-19.5
Cc1ccnc(NC(=O)c2cc([N+](=O)[O-])cc([N+](=O)[O-])c2)c1,-6.1%,7.4,21.0,.,3.8%,1.1%,.
CCc1ccc(N2C(=O)NC(=O)/C(=C\C=C\c3ccco3)C2=O)cc1,1.4%,21.9*,17.5,11.2µM*,0.1%,-9.5%,11.2
O=[N+]([O-])c1ccccc1S(=O)(=O)Oc1ccccc1/C=N/n1cnnc1,-0.7%,-1.3,-9.1,20µM*,10.5%,2.9%,-30.1
Cc1ccc(S(=O)(=O)N(Cc2ccccc2)c2ccccc2C(=O)Nc2ccccc2C(=O)NCc2ccco2)cc1,-1.5%,31.4*,54.8*,7.94µM*,16.9%,-2.7%,-20.5
CCN1CCc2c(sc(-n3cccc3)c2C(CCC(C)C)NC(=O)NCCC(=O)OC)C1 (stereo unspecified),.,.,.,.,.,-4.5%,.
O=C(Cn1cc(/C=N/NC(=O)c2cccc3ccccc23)c2ccccc21)Nc1ccc(F)cc1,1.6%,4.2,13.4,10µM*,0.4%,3.6%,7.9
Cc1ccc(-c2cc3nc(-c4ccccc4)cc(C(F)(F)F)n3n2)cc1,.,.,.,.,.,-10.6%,.
Cc1nnc(NC2(C(F)(F)F)C(=O)Nc3c2c(=O)n(C)c(=O)n3C)s1 (stereo unspecified),-1.1%,-1.1,12.6,?,5.5%,1.8%,8.6
